# Test results from PubChem BioAssay AID602274 (Sanford-Burnham Center for Chemical Genomics, 2012).
# Out of some 360,000 compounds screened, about 160 (0.044%) were called active. Cut-off read from the data, not from the text of the source: active = survival enhancement above about 18%; inactive = the rest. Shown is part of a subset that was picked to be rich in actives.
# Assay: compounds raising survival of dissociated human iPSCs – cell-based, ATPlite luminescence, primary screen (AID 602274);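 note: cells exposed to compounds for 16 hours before the ATP read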
# Conditions: hiPSC single-cell survival, at 20 µM, active compounds read high, 100% = ROCK inhibitor wells, 0% = DMSO
row,SMILES,survival enhancement
1,CCCOC(=O)CC1C(=O)NCCN1Cc1ccc(F)cc1 (centres undefined),0.4% (inactive)
2,COc1ccccc1P(=O)(c1ccccc1)c1ccccc1NC(C)=O (centres undefined),-0.7% (inactive)
3,C[C@H](CO)N1C[C@H](C)[C@@H](CN(C)C(=O)C2CCCCC2)OCc2cnnn2CCCC1=O,5.1% (inactive)
4,COC(=O)[C@@H]1C[C@H]2CC[C@H](O)C[C@H]2N1Cc1ccc(N2CCN(C)CC2)cc1,-2.9% (inactive)
5,C/C(=N\Nc1cccc(C(=O)O)c1)c1ccc2c(c1)Nc1ccccc1S2,-0.6% (inactive)
6,N#C/C(=C/c1cccc([N+](=O)[O-])c1)c1nnc2n1CCCCC2,32.2% (active)
7,Cc1nc2ccccc2nc(=O)c1NNc1ccc([N+](=O)[O-])cc1,-1.5% (inactive)
8,CC(=O)c1cnn(-c2cc(Oc3ccc(F)cc3)ncn2)c1C,2.8% (inactive)
9,Cc1cccc([C@@H]2[C@@H]3C(=O)N(Cc4ccccc4)C(=O)[C@@H]3[C@]3(Cc4ccc(Cl)cc4)C(=O)N(c4cccc(Cl)c4)C(=O)N23)c1,-0.6% (inactive)
10,COC(=O)c1ccc2nc(C3CCCCC3)c(Cc3cccc(F)c3)n2c1,-0.3% (inactive)
11,Cc1ccc(NC(=O)c2cnc(SCC(=O)NCC3CCCO3)n(C)c2=O)cc1 (centres undefined),1.7% (inactive)
12,O=C(Nc1ccc(OC(F)(F)F)cc1)c1ccc2c(c1)no[n+]2[O-],-0.6% (inactive)
13,C=CCSc1nc(Cc2ccc(Cl)cc2)nc2ccccc12,-1.7% (inactive)
14,COc1ccc2c(c1)c(=O)c(C(=O)c1ccc(Cl)cc1)cn2CC(=O)Nc1ccc(F)cc1,35.8% (active)
15,CCOc1cc(/C=C/C(=O)OCC(=O)NCCN2C(=O)CSC2=O)ccc1OCC(C)C,3% (inactive)
16,Cc1ccc2cccc(S(=O)(=O)N3CCN(c4ccccc4F)CC3)c2n1,0% (inactive)
17,Cc1noc(C)c1CSc1nc2cc(S(=O)(=O)N3CCOCC3)ccc2o1,8.5% (inactive)
18,O=C(O)c1ccc(-n2cccc2)cc1O,-3.7% (inactive)
19,Cc1ccc(CCN2CC(C(=O)NCCc3ccccc3)CC2=O)cc1 (centres undefined),0.1% (inactive)
20,N#Cc1ccccc1Sc1ccccc1C(=O)OCC(=O)NC1CCCCC1,1% (inactive)

row,SMILES,survival enhancement
1,Cc1ccc(Cl)c(OCC(=O)N(C)CC(=O)Nc2ccc(N3CCOCC3)cc2)c1,0% (inactive)
2,C[C@H]1CN([C@@H](C)CO)C(=O)c2cc(Br)cnc2O[C@H]1CN(C)S(=O)(=O)c1cccs1,3.8% (inactive)
3,CN1C(=O)[C@H]2[C@@H](C3CC3)N3C(=O)CN(Cc4ccccc4)C(=O)[C@@]3(C)[C@H]2C1=O,-2.2% (inactive)
4,Cc1cc2cc3c(cc2nc1SCC(=O)Nc1c(C)cccc1C)CCC3,-1.9% (inactive)
5,COc1ccc(Cl)cc1NC(=O)[C@@H]1CCCN1C(=O)c1cccs1,1.2% (inactive)
6,Cc1nc(CNS(=O)(=O)c2ccc(Oc3ccccc3)cc2)cs1,-0.6% (inactive)
7,CN(C)C(=O)CCc1ccc2c3c([nH]c2c1)[C@]1(C)[C@@H](C(=O)N2CCCCC2)C[C@H](CC(=O)NCCC2=CCCCC2)C(=O)N1CC3,1% (inactive)
8,COc1ccccc1NC(=O)N1CCCC1C(=O)NCc1cccs1 (centres undefined),-0.5% (inactive)
9,OC[C@@H]1CN(Cc2ccc(Cl)cc2)C[C@H](n2cnc3c(NCc4ccncc4)ncnc32)O1,0.8% (inactive)
10,Cc1ccc(S(=O)(=O)N2CCOCC2)cc1NC(=O)COC(=O)c1cnccn1,-1.4% (inactive)
11,COC(=O)c1ccc(NC(=S)Nc2cccc(C)n2)cc1,0.3% (inactive)
12,CCN(CC)c1ccc(C(=O)c2cnc(/N=C/N(C)C)s2)cc1,-0.3% (inactive)
13,CC(CCc1ccc(O)cc1)NCc1ccc(Cl)cc1Cl (centres undefined),0.5% (inactive)
14,O=C(CS(=O)(=O)c1cn(Cc2ccc(Cl)cc2)c2ccccc12)N1CCOCC1,0.6% (inactive)
15,COC(=O)C1=C(C)N(C)C(=S)NC1c1cc(OC)ccc1OC (centres undefined),-1.1% (inactive)
16,COc1ccccc1CCNC(=O)c1cnccn1,0.7% (inactive)
17,Cc1ccc(OS(=O)Nc2cccc3nccnc23)cc1 (centres undefined),1.2% (inactive)
18,CN(Cc1ccc(F)cc1)C(=O)COc1ccc2ccccc2c1,-0.4% (inactive)
19,O=C(NCc1nnc(SCC(=O)N2CCCc3ccccc32)o1)c1ccccc1F,0.9% (inactive)
20,CC(C)C(C)(C#N)NC(=O)CSc1nc2scc(-c3ccccc3)c2c(=O)[nH]1 (centres undefined),-0.3% (inactive)

row,SMILES,survival enhancement
1,CCn1c(=S)sc2c(=O)n(CC(=O)Nc3cccc(Br)c3)c(C)nc21,-0.2% (inactive)
2,O=C(Nc1ccc(N2CCOCC2)nc1)c1c(F)cccc1F,-0.6% (inactive)
3,O=C(O)c1ccc([N+](=O)[O-])cc1Sc1ccsc1,6.3% (inactive)
4,Cc1nc(C(F)(F)F)ccc1C(=O)N1CCC1(C)C(=O)NS(=O)(=O)c1ccc(F)cc1F (centres undefined),-1.2% (inactive)
5,CCOC(=O)c1ccn(-c2nc(-c3ccco3)cc(C(F)(F)F)n2)n1,-0.8% (inactive)
6,O=C(CCCN1C(=O)c2ccccc2C1=O)Oc1ccc(Cl)cc1,3.7% (inactive)
7,CCN1C[C@@H]2[C@@H]3C(=O)N(C)C(=O)[C@@H]3[C@](C)(C1=O)N2C(=O)c1ccccc1,-1.3% (inactive)
8,C=CCc1cccc2cc(C(=O)NC3CCCC3)c(=O)oc12,0.2% (inactive)
9,COc1ccc(OC)c(CCNC(=O)CCn2ccc3cc(S(=O)(=O)N4CCCC4)ccc32)c1,-0.3% (inactive)
10,Cc1c(-c2nn(C)c(=O)c3ccccc23)oc2ccc(F)cc2c1=O,-1.5% (inactive)
11,COC(=O)CCSc1nccn1Cc1ccccc1,0.7% (inactive)
12,O=C(NCc1ccccc1)C1=C[C@@H](c2ccccc2)C[C@@H](OCCCCO)O1,-2.5% (inactive)
13,COc1cc(C(=O)NC(=S)NCc2ccco2)cc(OC)c1OC,-1.8% (inactive)
14,NNC(=O)c1cnn(-c2ccccc2)c1C(F)(F)F,-0.5% (inactive)
15,COc1cccc(CNC(=O)CN2C(=O)NC(Cc3ccccc3)(c3ccccc3)C2=O)c1 (centres undefined),-1.1% (inactive)
16,COc1cc(OC)cc(C(=O)Nc2ncc3c(n2)CC(C)(C)CC3=O)c1,1.7% (inactive)
17,Cc1c(C=O)c2ccccn2c1C(=O)c1ccncc1,0.1% (inactive)
18,Cc1cccc(C(=O)Nc2ccccc2C(=O)NCc2cccnc2)c1,7.7% (inactive)
19,CCOC(=O)C1=CCC2C(=O)N(Cc3ccccc3)C(=O)C12 (centres undefined),-0.2% (inactive)
